# This is part of a sample that, as a whole, favours compounds with a hit. Of some 83,000 tested, about 20% had one in any assay.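 For each line, cells grew in 96-well plates with the test compound present at a single concentration for 48 hours.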 Unmarked numbers belong to inactive results. Activity calls are given as the source filed them. Rule for the calls: active = growth percent below 10; inactive = the rest.
# Tested on: KM12 colon
# Assay: NCI-60 one-dose screen, 48 h (100 = growth as untreated, 0 = no growth, -100 = all killed)
# Conditions: 10 µM
row,SMILES,growth
1,O=C(COc1ccc(-c2nc3ccccc3[nH]2)cc1)N=Nc1c(O)[nH]c2ccccc12,58.2%
2,C[C@]12CC[C@H]3[C@@H](CC=C4C[C@@H](O)CC[C@@]43C)[C@@H]1CC[C@@H]2C(=O)C/C=N/O,96.6%
3,COc1ccc(N2CCN(c3nc(-c4ccccc4)c(C#N)c(=O)[nH]3)CC2)cc1,96.8%
4,CCCCCCCCCCCC(=O)NCCCN(C)C,104%
5,COc1cccc(-c2nnc(COc3ccc(-c4nc5ccccc5[nH]4)cc3OC)o2)c1,98%
6,N/C(=N\O)c1cn(C2OC(CO)C(O)C2O)c2ncnc(N)c12 (stereo not given),-24.2% (active)
7,Nc1ccc(C2=CC(c3ccc(Cl)cc3)N3C=CSC3=N2)cc1 (stereo not given),-41.4% (active)
8,O=[N+]([O-])c1cc2ncccc2c2ncccc12,96.3%
9,O=C(CCc1ccccc1)N1CCN(C(=O)CCc2ccccc2)CC1,111%
10,COc1ccc(CCc2nc3cc(-c4c(C)noc4C)ccc3n2CCN2CCOCC2)cc1,33.6%
11,CCOC(=O)C(=O)Cc1cccnn1,108%
12,FC(F)(F)c1ccc(-c2nc(-c3nc4cc(Cl)c(Cl)cc4[nH]3)c3ccccn23)cc1,52.8%
13,COc1cc(CSc2nc3ccc(C)cc3c(=O)n2-c2ccccc2)cc(OC)c1OC,25.3%
14,CC(C)C[C@H](NC(=O)Cn1ccc2ccccc2c1=O)B(O)O,93.4%
15,CCCCC(=O)N(c1ccc(Nc2c3ccccc3nc3cc([N+](=O)[O-])ccc23)cc1)S(C)(=O)=O,38.4%
